# Active and inactive are the calls of the source. The calls were made as follows: active = hit-call score of the fitted dose curve at least 0.9, where 1 is the maximum; inactive = score below 0.9.
# Read-out: 3-Hydroxy-3-Methylglutaryl-CoA Synthase 2 (HMGCS2), HMGCS2 (gene 3158)
# Assay: LTEA_HepaRG_HMGCS2: Life Technologies and Expression Analysis (LTEA) Assay for 3-Hydroxy-3-Methylglutaryl-CoA Synthase 2 (HMGCS2) using HepaRG (AID 2283504)
# Conditions: mRNA level, 48 h; actives raise or lower the signal
# Description: LTEA_HepaRG is a cell based, multiplexed-readout assay that uses HepaRG, a human liver cell line, with measurements taken at 48 hours after chemical dosing on a 96-well plate.LTEA_HepaRG_HMGCS2 is one of 102 assay component(s) measured in the LTEA HepaRG cell culture assay. It is a marker of Steatosis.Data from the assay component LTEA_HepaRG_HMGCS2 was analyzed into 1 endpoint. This assay endpoint, LTEA_HepaRG_HMGCS2, was analyzed with bidirectional fitting relative to DMSO as the negative control and baseline of activity. Using a type of inducible reporter, measures of mRNA induction for gain or loss-of-signal activity can be used to understand regulation of transcription factor activity. To generalize the intended target to other relatable targets, this assay endpoint is annotated to the lyase intended target family, where the subfamily is HMG-CoA synthase.
# A total of 1060 chemcials from the ToxCast library were tested in eight-point concentration-response experiments. Cell culture and cytotoxicity assays were conducted at Thermo Fisher Scientific's Custom Services facility (Madison, WI). A single lot of human HepaRG cells (Thermo Fisher Scientific, Frederick, MD) was used for the cell culture experiments. 96-well format collagen type I coated plates of human HepaRG cells were prepared using established methods. Briefly, cryopreserved HepaRG cells were thawed, plated at a density of approximately 100,000 cells/well in HepaRG Thaw, Plate, and General Purpose media (HPRG770, Thermo Fisher Scientific), and incubated for 48 hours. 0.5% DMSO was selected as vehicle control to balance the requisite need of DMSO in HepaRG cultures to maintain differentiation (for example, baseline metabolism, proportions of hepatocytes vs. cholangiocytes), while enabling further hepatic receptor pathway activation (for example, PXR and CAR) in response to chemical exposure. 48 hours after plating, the culture medium was replaced with HepaRG Serum-Free Incudtion Media. Cells were exposed to each test chemical in duplicate and maintained in CO2 incubators for another 48 hours. Chemical plates were thawed to room temperature and 200x concentrations of treatment groups were prepared. 8-point conentration-reponse curves were made with the highest exposure at 100 uM, followed by half-log dilutions, all in 0.5% DMSO. Each test plate contained variouse controls, induction positive controls (1mM phenobarbital), cytotoxicity positive controls ([…] aflatoxin B1), vehicle controls (0.5% DMSO), and total lysis controls (0.5% DMSO). Cell morphology images were taken using an Essen IncuCyte FLR automated microscope, with six 96-well plates imaged in about 24 minutes. Images were captured and exported and JPEG files. Spent culture media was transfered to black-well plates for the LDH assay, and remaining media was sorted at -80 C for later use. Cells were treated with RLT buffer and frozen until shipped for gene expression analysis. Total RNA was isolated from the cell suspension in 75 uL of Buffer RLT (Qiagen, Germantown, MD 20874) by Quintiles/Expression Analysis (Durham, NC) using a custom isolation procedure. Total RNA from each plate well was transferred to a preamplification plate. Fluidigm's 96.96 Dynamic ArrayTM (Fluidigm, Amsterdam, the Netherlands) technology was used for gene expression analyses by quantitative reverse transcription polymerase chain reaction (qRT-PCR, performed by Quintiles/Expression Analysis, Durham, NC)89. Standard TaqManTM Assays (Applied Biosystems/ThermoFisher Scientific, Foster City, CA) were used to assess the expression of 93 genes selected based on their selectivity and sensitivity to important hepatic receptors known to be modulated by environmental chemicals; importance in human hepatocyte functionality; and hepatotoxicity. […]
SMILES,AC50,outcome
COc1ccc(S(=O)(=O)N2C(=O)[C@@](c3ccccc3OC)(N3C[C@H](O)C[C@H]3C(=O)N(C)C)c3cc(Cl)ccc32)c(OC)c1,15.8 µM (active),
Cc1cccc(C)c1O,,inactive
CC1(C)CC(N=C=O)CC(C)(CN=C=O)C1 (stereo not given),,inactive
CC(=O)OCCOCCOCCOC(C)=O,,inactive
CCCCCC(=O)O,,inactive
C[C@]12C=CC(=O)C=C1CC[C@@H]1[C@@H]2C(=O)C[C@@]2(C)[C@H]1CC[C@]2(O)C(=O)CO,,inactive
NC(=O)Cn1c(=O)cc(CCN2CCN(c3nccc4sccc34)CC2)c2ccc(F)cc21,50 µM (active),
NS(=O)(=O)c1cc2c(cc1Cl)NCNS2(=O)=O,,inactive
CCCCCCCCCCO,,inactive
Cc1ccc(C)c(C)c1,,inactive
Cc1nc(C)nc(N2C[C@@H](C)N(c3ccnc([C@@H](C)O)n3)[C@@H](C)C2)n1,,inactive
O=[N+]([O-])C(CO)(CO)CO,,inactive
CCCCCCCCCCCCCCCC,,inactive
Oc1ccc2ccccc2c1N=Nc1ccccc1,14.8 µM (active),
NCC1(Cc2noc(=O)[nH]2)CCCCC1,,inactive
C=CCOC(=O)c1ccccc1C(=O)OCC=C,,inactive
CNC(=O)[C@H]1O[C@@H](n2cnc3c(NCc4cc(Cl)ccc4OCc4cc(C)no4)ncnc32)[C@H](O)[C@@H]1N,,inactive
CC(C)c1ccc(C(=O)N=C(N)N)cc1S(C)(=O)=O,,inactive
CCOc1ccc2c(c1)C(C)=CC(C)(C)N2,20 µM (active),
COCCOC[C@H](CC1(C(=O)NC2CCC(C(=O)O)CC2)CCCC1)C(=O)Oc1ccc2c(c1)CCC2 (stereo not given in full),,inactive

SMILES,AC50,outcome
O=c1[nH]cc(F)c(=O)[nH]1,51 µM (active),
COc1cc(-c2nc(NC(=O)c3cc4cc(C)cc(C)c4n3CC(=O)O)sc2CCC2CCCCC2)c(OC)cc1Cl,6.61 µM (active),
CC(C)(C)c1cc(O)c(C(C)(C)C)cc1O,78.2 µM (active),
FC(F)(F)C(F)(F)C(F)(F)C(F)(F)C(F)(F)C(F)(F)CCI,,inactive
CN[C@H]1CC[C@@H](c2ccc(Cl)c(Cl)c2)c2ccc(S(N)(=O)=O)cc21,50 µM (active),
CC(=O)Oc1ccccc1C(=O)O,,inactive
O=C(OCCCCCOC(=O)c1ccccc1)c1ccccc1,,inactive
Cc1cccc([N+](=O)[O-])c1C,,inactive
COCCOCCOC,,inactive
CCCCOC(=O)CCCCCCCCC(=O)OCCCC,,inactive
CCCCN(CCCC)CCCC,,inactive
COC(=O)c1ccc(O)cc1,,inactive
CCc1c(C(=O)NN2CCCCC2)nn(-c2ccc(Cl)cc2Cl)c1-c1ccc(Br)cc1,23.7 µM (active),
Nc1ccc(S(=O)(=O)c2ccc(N)cc2)cc1,,inactive
CC(=O)C(C)=CC1C(C)=CCCC1(C)C (stereo not given),,inactive
Cc1ccccc1Cl,,inactive
CCCCCCCCCCCCCCCCCC(=O)O,,inactive
COc1cc(S(=O)(=O)O)c(C)cc1N=Nc1c(O)ccc2cc(S(=O)(=O)O)ccc12,,inactive
NCCO,,inactive
CCCCCCCCCCC,,inactive
